Inconclusive results are not listed. The source made the active and inactive calls. Unless noted, calls follow the shape of the full dose curve.
Assays:
[1] = qHTS assay to identify small molecule antagonists of the sonic hedgehog signaling (Shh) pathway (AID 1259369); also: nearly all actives have a fitted effect of over 45% in size
How it was run: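 Antagonist mode: compound added to 3T3 Gli1-Luc cells followed by conditioned-medium stimulation, 24 h at 37 C, 5% CO2. Inhibition taken as loss of Gli1-driven luciferase luminescence.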

[2] = target: Estrogen receptor beta (Homo sapiens) (UniProt Q92731); test: qHTS assay to identify small molecule agonists of the estrogen receptor beta (ER-beta) signaling pathway (AID 1259377; active = well fitted activation curve with a large enough effect in the signal ratio in the repeat runs, not every such curve was filed as active; the % refers to the signal ratio)
Estrogen receptor beta (Homo sapiens), sequence (Q92731 whole entry, looked up): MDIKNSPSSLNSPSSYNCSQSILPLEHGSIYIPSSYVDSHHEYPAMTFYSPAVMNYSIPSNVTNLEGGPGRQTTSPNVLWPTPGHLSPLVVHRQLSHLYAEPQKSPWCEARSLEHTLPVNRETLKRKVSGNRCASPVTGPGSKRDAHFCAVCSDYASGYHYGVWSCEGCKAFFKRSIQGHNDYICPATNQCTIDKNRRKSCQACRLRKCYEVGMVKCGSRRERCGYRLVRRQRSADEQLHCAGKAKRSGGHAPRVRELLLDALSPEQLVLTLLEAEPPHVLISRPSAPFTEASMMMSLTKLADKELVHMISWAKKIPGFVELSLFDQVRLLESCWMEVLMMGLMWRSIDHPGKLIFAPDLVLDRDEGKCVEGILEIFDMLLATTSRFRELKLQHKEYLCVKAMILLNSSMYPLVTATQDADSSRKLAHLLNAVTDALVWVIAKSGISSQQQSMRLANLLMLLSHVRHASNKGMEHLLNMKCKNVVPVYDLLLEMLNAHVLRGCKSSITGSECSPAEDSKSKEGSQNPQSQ
How it was run: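 qHTS in ER-beta-UAS-bla HEK293T cells: 6 hr settling, then 16 hr compound at 37C, then LiveBLAzer substrate 2 h at RT before fluorescence reading.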

[3] = target: Estrogen receptor beta (Homo sapiens) (UniProt Q92731); test: qHTS assay to identify small molecule antagonists of the estrogen receptor beta (ER-beta) signaling pathway (AID 1259378; active = well fitted inhibition curve with a large enough effect in the signal ratio in the repeat runs, not every such curve was filed as active; the % refers to the signal ratio)
How it was run: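 Antagonist mode: compounds added to beta-lactamase reporter HEK293T ER-beta-UAS cells stimulated with E2 (1nM final), 16 hr at 37C. LiveBLAzer B/G FRET substrate, 2 hours room temperature, fluorescence read-out.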

[4] = qHTS assay to identify small molecule agonists of the estrogen receptor beta (ER-beta) signaling pathway - cell viability counter screen (AID 1259380; active = well fitted curve in the direction sought with a large enough effect in the repeat runs; an effect the other way counts as inactive or inconclusive; also: nearly all actives have a fitted effect of over 30% in size)
How it was run: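 Cell viability counter screen: CellTiter-Glo luminescence (30 min, room temperature) measured in the same wells as the beta-lactamase readout, after 16 hr compound exposure at 37C of ER-beta-bla HEK293T cells in 2% charcoal-stripped FBS medium.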

[5] = target: Androgen receptor (Homo sapiens) (UniProt P10275); test: qHTS assay to identify small molecule agonists of the androgen receptor (AR) signaling pathway in the presence of an antagonist (AID 1259381); also: nearly all actives have a fitted effect of over 15% in size
Androgen receptor (Homo sapiens), sequence (P10275 whole entry, looked up): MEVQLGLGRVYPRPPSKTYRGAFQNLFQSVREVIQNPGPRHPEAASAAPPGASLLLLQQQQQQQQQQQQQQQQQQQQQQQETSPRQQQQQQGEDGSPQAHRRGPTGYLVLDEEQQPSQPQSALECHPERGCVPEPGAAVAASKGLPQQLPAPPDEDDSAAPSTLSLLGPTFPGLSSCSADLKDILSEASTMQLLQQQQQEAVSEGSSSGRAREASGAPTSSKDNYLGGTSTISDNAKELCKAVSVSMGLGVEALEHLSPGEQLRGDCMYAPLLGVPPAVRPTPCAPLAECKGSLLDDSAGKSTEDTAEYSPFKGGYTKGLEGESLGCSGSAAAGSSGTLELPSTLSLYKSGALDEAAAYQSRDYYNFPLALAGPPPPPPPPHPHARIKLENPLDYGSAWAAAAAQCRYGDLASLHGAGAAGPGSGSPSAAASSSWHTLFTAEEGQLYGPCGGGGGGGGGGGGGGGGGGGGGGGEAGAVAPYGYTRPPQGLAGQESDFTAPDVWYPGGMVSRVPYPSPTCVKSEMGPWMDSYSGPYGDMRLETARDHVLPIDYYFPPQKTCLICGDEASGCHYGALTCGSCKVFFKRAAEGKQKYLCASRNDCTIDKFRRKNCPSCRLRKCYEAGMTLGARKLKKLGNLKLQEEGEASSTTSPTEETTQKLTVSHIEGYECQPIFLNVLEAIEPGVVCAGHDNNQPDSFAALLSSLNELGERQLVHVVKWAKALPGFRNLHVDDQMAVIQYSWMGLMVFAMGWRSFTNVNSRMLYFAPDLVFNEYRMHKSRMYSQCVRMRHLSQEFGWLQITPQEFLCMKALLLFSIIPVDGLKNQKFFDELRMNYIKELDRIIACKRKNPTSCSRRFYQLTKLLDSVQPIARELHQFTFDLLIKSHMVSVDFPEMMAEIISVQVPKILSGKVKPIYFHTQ
How it was run: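 Agonist-mode confirmation run against 3.0 uM final nilutamide: compounds titrated at 15 concentrations onto MDA-kb2 MMTV-luciferase reporter cells. Luminescence measured with ONE-Glo following 16 hr incubation, 37C, 0% CO2.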

[6] = qHTS assay to identify small molecule antagonists of the estrogen receptor beta (ER-beta) signaling pathway - cell viability counter screen (AID 1259382; active = well fitted curve in the direction sought with a large enough effect in the repeat runs; an effect the other way counts as inactive or inconclusive;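 also: HEK293T cells carrying ER-beta-UAS-bla reporter stimulated with estradiol; series mostly up to about 92 µM; nearly all actives have a fitted effect of over 55% in size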)
How it was run: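 Cytotoxicity was measured in the same wells by CellTiter-Glo luminescence after 30 min at room temperature. Cells were ER-beta-bla HEK293T in charcoal-stripped serum, given compound together with 1 nM E2 and incubated 16 h at 37C.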

[7] = target: Estrogen receptor (Homo sapiens) (UniProt P03372); test: qHTS assay to identify small molecule agonists of the estrogen receptor alpha (ER-alpha) signaling pathway in the presence of an antagonist (AID 1259383); also: top concentration of the series differs between compounds; nearly all actives have a fitted effect of over 15% in size
Estrogen receptor (Homo sapiens), sequence (P03372 whole entry, looked up): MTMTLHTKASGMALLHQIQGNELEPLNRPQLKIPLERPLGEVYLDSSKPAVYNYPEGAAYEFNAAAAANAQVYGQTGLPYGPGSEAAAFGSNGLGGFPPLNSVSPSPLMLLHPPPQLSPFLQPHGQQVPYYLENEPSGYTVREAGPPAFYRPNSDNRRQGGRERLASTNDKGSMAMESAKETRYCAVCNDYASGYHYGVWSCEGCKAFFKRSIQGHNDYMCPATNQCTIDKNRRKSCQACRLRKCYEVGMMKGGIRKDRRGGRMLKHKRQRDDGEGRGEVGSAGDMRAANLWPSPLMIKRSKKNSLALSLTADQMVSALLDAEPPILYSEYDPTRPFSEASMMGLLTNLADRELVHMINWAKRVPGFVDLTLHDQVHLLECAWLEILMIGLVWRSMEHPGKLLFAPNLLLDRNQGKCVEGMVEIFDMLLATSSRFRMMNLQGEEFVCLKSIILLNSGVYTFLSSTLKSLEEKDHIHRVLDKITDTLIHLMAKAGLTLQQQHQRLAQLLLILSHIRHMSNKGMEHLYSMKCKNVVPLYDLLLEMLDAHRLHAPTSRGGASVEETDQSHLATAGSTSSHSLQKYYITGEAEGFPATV
How it was run: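 Agonist-mode confirmation run in the presence of 10.0nM (final) ICI-182,780 antagonist. The reporter was ERE-driven luciferase in VM7Luc4E2 cells, grown in charcoal-stripped serum. Cells were exposed to 15-concentration compound series for 22hr, then ONE-Glo luminescence was read.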

[8] = qHTS assay to identify small molecule agonists or antagonists of the thyroid stimulating hormone receptor (TSHR) signaling pathway - wild type cell line counter screen (AID 1259384)
How it was run: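 Counter screen in untransfected Hek293: compounds (15-point titration, triplicate) plus phosphodiesterase inhibitor Ro20-1724 added after 18 h plating; 30 min RT. Intracellular cAMP via competitive d2/cryptate immunoassay, 1 h incubation.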

[9] = target: Thyrotropin receptor (Homo sapiens) (UniProt P16473); test: qHTS assay to identify small molecule antagonists of the thyroid stimulating hormone receptor (TSHR) signaling pathway (AID 1259385); also: nearly all actives have a fitted effect of over 20% in size
Thyrotropin receptor (Homo sapiens), sequence (P16473 whole entry, looked up): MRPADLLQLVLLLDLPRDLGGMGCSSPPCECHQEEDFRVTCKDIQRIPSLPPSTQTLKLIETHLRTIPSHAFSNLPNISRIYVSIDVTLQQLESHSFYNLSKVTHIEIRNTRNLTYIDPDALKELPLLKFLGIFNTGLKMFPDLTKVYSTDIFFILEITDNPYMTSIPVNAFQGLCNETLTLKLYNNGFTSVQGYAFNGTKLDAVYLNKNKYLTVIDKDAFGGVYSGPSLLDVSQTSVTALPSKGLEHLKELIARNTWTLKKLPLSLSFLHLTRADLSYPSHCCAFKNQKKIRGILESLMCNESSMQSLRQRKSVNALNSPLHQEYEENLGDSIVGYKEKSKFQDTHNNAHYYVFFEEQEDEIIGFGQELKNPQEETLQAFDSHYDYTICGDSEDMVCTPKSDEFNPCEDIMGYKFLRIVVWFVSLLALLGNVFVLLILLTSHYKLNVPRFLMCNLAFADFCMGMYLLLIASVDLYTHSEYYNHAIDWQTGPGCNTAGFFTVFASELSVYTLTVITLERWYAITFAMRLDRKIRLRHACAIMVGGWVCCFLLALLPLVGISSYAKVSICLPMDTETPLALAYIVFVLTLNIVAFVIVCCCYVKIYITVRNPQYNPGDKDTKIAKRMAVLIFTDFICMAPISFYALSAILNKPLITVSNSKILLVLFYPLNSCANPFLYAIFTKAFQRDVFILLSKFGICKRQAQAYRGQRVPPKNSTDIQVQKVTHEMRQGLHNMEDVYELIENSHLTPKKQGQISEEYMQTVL
How it was run: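 Antagonist mode: compound-treated TSHR-expressing HEK293 cells were stimulated with 1.5 ng/mL TSH (final) in presence of Ro20-1724 for 30 min at RT. HTRF cAMP detection after 1 h; each compound tested at 15 concentrations, triplicate.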

[10] = qHTS assay to identify small molecule agonists of the estrogen receptor alpha (ER-alpha) signaling pathway in the presence of an antagonist - cell viability counter screen (AID 1259386; active = well fitted curve in the direction sought with a large enough effect in the repeat runs; an effect the other way counts as inactive or inconclusive; also: series mostly up to about 92 µM; nearly all actives have a fitted effect of over 30% in size)
How it was run: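 Compounds tested at 15 concentrations for 22 h at 37C alongside 10.0nM (final) ICI-182,780 antagonist, in VM7Luc4E2 cells grown in phenol red-free, charcoal-stripped medium. Viability read by CellTiter-Fluor fluorescence after 1 h reagent incubation.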

[11] = target: Progesterone receptor (Homo sapiens) (UniProt P06401); test: qHTS assay to identify small molecule agonists of the progesterone receptor (PR) signaling pathway (AID 1346784); also: nearly all actives have a fitted effect of over 30% in size
Progesterone receptor (Homo sapiens), sequence (P06401 whole entry, looked up): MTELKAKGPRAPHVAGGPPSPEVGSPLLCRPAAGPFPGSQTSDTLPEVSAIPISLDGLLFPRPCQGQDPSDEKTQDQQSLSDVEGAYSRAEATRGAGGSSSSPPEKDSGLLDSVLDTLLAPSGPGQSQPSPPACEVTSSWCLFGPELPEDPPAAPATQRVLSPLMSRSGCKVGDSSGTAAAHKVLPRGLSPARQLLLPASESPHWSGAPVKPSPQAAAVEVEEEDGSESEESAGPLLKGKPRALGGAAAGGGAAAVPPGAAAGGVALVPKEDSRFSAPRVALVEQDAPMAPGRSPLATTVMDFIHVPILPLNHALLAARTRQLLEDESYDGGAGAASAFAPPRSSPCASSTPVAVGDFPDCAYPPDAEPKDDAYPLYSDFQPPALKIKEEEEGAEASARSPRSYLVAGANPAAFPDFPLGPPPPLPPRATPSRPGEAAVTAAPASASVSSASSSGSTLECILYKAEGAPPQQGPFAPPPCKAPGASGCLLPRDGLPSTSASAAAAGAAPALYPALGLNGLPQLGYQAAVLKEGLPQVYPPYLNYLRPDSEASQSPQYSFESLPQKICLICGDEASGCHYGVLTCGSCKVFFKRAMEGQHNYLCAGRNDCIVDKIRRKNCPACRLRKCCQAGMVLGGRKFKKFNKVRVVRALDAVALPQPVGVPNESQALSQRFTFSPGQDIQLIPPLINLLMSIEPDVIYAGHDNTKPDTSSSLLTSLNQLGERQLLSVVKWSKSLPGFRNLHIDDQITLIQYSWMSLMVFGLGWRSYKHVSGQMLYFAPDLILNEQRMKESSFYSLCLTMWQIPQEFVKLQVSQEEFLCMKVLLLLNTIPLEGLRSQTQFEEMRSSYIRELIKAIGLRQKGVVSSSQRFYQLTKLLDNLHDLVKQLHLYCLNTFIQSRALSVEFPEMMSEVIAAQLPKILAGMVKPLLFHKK
How it was run: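 Fluorescence from LiveBLAzer B/G FRET substrate cleavage (2 hr, RT) reported PR activation in PR-UAS-bla HEK 293T cells treated 16 hr at 37C/5% CO2 with compounds; medium contained 2% charcoal-stripped FBS.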

[12] = qHTS assay to identify small molecule antagonists of the progesterone receptor (PR) signaling pathway - cell viability counter screen (AID 1346798; active = well fitted curve in the direction sought with a large enough effect in the repeat runs; an effect the other way counts as inactive or inconclusive; also: series mostly up to about 92 µM; nearly all actives have a fitted effect of over 50% in size)
How it was run: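 CellTiter-Glo luminescence; PR-UAS-bla HEK293T, 3,000 cells/well; compound + R5020, 16 hr, 37C/5% CO2; 30 min RT before read.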

[13] = qHTS assay to identify small molecule agonists of the progesterone receptor (PR) signaling pathway - cell viability counter screen (AID 1346799); also: nearly all actives have a fitted effect of over 45% in size
How it was run: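 In parallel with the beta-lactamase readout, cytotoxicity toward PR-UAS-bla HEK293T cells was measured by CellTiter-Glo luminescence following 16 hr compound incubation in 2% charcoal-stripped FBS medium.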

[14] = qHTS assay to identify small molecule antagonists of the TGF-beta/Smad signaling pathway - cell viability counter screen (AID 1346824; active = well fitted curve in the direction sought with a large enough effect in the repeat runs; an effect the other way counts as inactive or inconclusive; also: nearly all actives have a fitted effect of over 50% in size)
How it was run: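 Cytotoxicity counter-screen run in the same wells as the beta-lactamase Smad reporter read: CellTiter-Glo luminescence after 30 min at room temperature. HEK 293T SBE-bla cells had 5 hr compound exposure at 37 C with TGF-beta1 (0.25 ng/mL stock).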

[15] = qHTS assay to identify small molecule agonists of the TGF-beta/Smad signaling pathway - cell viability counter screen (AID 1346829; active = well fitted curve in the direction sought with a large enough effect in the repeat runs; an effect the other way counts as inactive or inconclusive; also: top concentration of the series differs between compounds; nearly all actives have a fitted effect of over 45% in size)
How it was run: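 Tox21 qHTS format: SBE-bla HEK 293T cells treated with DMSO-dissolved compounds for 5 hr; CellTiter-Glo luminescence after 30 min at room temperature.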

[16] = qHTS assay to identify small molecule agonists of the TGF-beta/Smad signaling pathway (AID 1346859; active = well fitted activation curve with a large enough effect in the signal ratio in the repeat runs, not every such curve was filed as active; the % refers to the signal ratio; also: series mostly up to about 77 µM)
How it was run: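 After overnight seeding, SBE-bla HEK 293T cells are dosed with compounds in DMSO and kept 5 hr at 37 C, 5% CO2. LiveBLAzer-type FRET substrate is then applied for 2 hr at room temperature.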

[17] = target: Thyrotropin-releasing hormone receptor (Homo sapiens) (UniProt P34981); test: qHTS assay to identify small molecule antagonists of the thyrotropin-releasing hormone receptor (TRHR) signaling pathway (AID 1346877; active = well fitted inhibition curve with a large enough effect in the repeat runs, not every such curve was filed as active; also: series mostly up to about 51 µM)
Thyrotropin-releasing hormone receptor (Homo sapiens), sequence (P34981 whole entry, looked up): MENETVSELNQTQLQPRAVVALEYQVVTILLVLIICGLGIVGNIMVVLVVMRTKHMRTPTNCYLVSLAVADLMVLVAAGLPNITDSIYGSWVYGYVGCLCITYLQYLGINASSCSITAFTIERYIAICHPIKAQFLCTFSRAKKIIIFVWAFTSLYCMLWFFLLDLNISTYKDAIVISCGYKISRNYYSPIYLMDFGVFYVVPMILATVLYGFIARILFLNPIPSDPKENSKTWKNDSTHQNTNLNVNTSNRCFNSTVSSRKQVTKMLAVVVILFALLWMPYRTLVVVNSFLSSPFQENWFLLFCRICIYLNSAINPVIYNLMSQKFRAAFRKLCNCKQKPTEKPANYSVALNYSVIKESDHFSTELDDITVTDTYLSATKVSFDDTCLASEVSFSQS
How it was run: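 Antagonist mode: after a 5 min room-temperature compound exposure, cells were stimulated with 1 nM (final) TRH. Dye-loaded TRHR-HEK293 cells were used, and calcium-dependent fluorescence was followed for 3 min, with 15-point titrations run in triplicate.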

[18] = target: Thyrotropin-releasing hormone receptor (Homo sapiens) (UniProt P34981); test: qHTS assay to identify small molecule agonists of the thyrotropin-releasing hormone receptor (TRHR) signaling pathway (AID 1346891);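 also: HEK293 cells expressing TRHR with calcium dye readout; series mostly up to about 58 µM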
How it was run: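 Compounds were tested as agonists at 15 concentrations, in triplicate, on TRHR-Hek293 cells; calcium-sensitive dye fluorescence was recorded for 3 min following addition.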

[19] = qHTS assay to identify small molecule agonists of the androgen receptor (AR) signaling pathway in the presence of an antagonist - cell viability counter screen (AID 1259379; active = well fitted curve in the direction sought with a large enough effect in the repeat runs; an effect the other way counts as inactive or inconclusive;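 also: MDA-kb2 human breast cancer cells carrying an MMTV luciferase reporter; series mostly up to about 92 µM; nearly all actives have a fitted effect of over 25% in size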)
How it was run: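 Cytotoxicity counter-screen run in the same wells as the nilutamide-challenged (3.0 µM final) AR agonist assay in MDA-kb2 cells. Compounds tested at 15 concentrations for 16 h, 37 °C without CO2; CellTiter-Fluor fluorescence read.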

[20] = target: Progesterone receptor (Homo sapiens) (UniProt P06401); test: qHTS assay to identify small molecule antagonists of the progesterone receptor (PR) signaling pathway (AID 1346795; active = well fitted inhibition curve with a large enough effect in the signal ratio in the repeat runs, not every such curve was filed as active; the % refers to the signal ratio)
How it was run: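 Fluorescence intensity measured 2 hr after adding beta-lactamase FRET substrate to PR-UAS-bla HEK293T cells that had been co-treated 16 hr with compound and 1 nM R5020 (final concentration) in 2% charcoal-stripped FBS.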

Measured: Potency

CC(=O)N1C[C@H](O)C[C@H]1C(=O)O
not listed: [19] | [20]
inactive: all other assays above

CCOC(=O)COc1cc(-n2ncc(C(F)(F)F)c(C)c2=O)c(F)cc1Cl
not listed: [3] | [15] | [16]
inactive: all other assays above

CC(N)C12CC3CC(CC(C3)C1)C2 (stereo not drawn)
not listed: [3] | [5] | [13]
inactive: all other assays above

CCCOC(=O)CC
not listed: [13] | [19]
inactive: all other assays above

CCOC(=O)C(=O)CCCCCCl
not listed: [3]
inactive: all other assays above

O=C(O)Cc1csc(-c2ccc(Cl)cc2)n1
not listed: [3] | [11] | [16] | [20]
inactive: all other assays above

CC1CCC(CO)CC1 (stereo not drawn)
not listed: [15] | [19] | [20]
inactive: all other assays above

CCOC(=O)COC(=O)c1ccccc1C(=O)OCC
not listed: [3] | [5] | [16]
inactive: all other assays above

NO
not listed: [3] | [5] | [7] | [11] | [17] | [18] | [20]
inactive: all other assays above

CC(=O)Nc1ccc(OCC(O)CNC(C)C)cc1 (stereo not drawn)
not listed: [5] | [7] | [19]
inactive: all other assays above

CC(C)CCCO
not listed: [4] | [5] | [13] | [15]
inactive: all other assays above

C=C(C)C(=O)OCCOCCOCCOCCOC(=O)C(=C)C
not listed: [4] | [5] | [7] | [20]
inactive: all other assays above

CC(C)C1CCC(O)CC1 (stereo not drawn)
not listed: [3] | [7]
inactive: all other assays above

CN(C)CCCCCCN(C)C
not listed: [5] | [7] | [19]
inactive: all other assays above

NC(=O)Cc1cccc2ccccc12
not listed: [5] | [7] | [13] | [19]
inactive: all other assays above

CC(C)(CCC(=O)O)C(=O)O
not listed: [4] | [5] | [8] | [9] | [13]
inactive: all other assays above

CN1CC(=O)N/C1=N/C(=O)Nc1cccc(Cl)c1
not listed: [3] | [5] | [7] | [13]
inactive: all other assays above

— PubChem BioAssay (Tox21)
